{"source": "PubChem BioAssay (NCATS)", "note": "Records with an inconclusive call do not appear. Values without a mark were called inactive. Active and inactive are the calls of the source. Calls follow the shape of the dose curve; as a rule, active = well fitted curve in the direction sought with a large enough effect; inconclusive = small, poorly fitted or top-dose-only effect, or another doubt; inactive = no such curve, though single readings can be large; an effect the other way counts as inactive or inconclusive.", "data": [{"test": "qHTS for activators of dead-cell proteases activity screened against the NCATS CANVASS Library (AID 1347392);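 also: luminescence from protease leaking out of membrane-damaged cells cleaving impermeant substrate; 0% is about no effect; rising signal means more cytotoxicity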", "conditions": "HepG2 cytotoxicity, dead-cell protease luminescence, 5 h; series mostly up to 46.1 µM; activation (cytotoxicity): at the top concentration", "summary_of_the_method": "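HepG2 cells, 2000/well, attached 18 h at 37C, then exposed to compounds (11-point qHTS) for 5 h. Dead-cell protease release read as luminescence from cell-impermeant AAF-aminoluciferin substrate after 15 min at room temperature.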", "units": {"activation (cytotoxicity)": "%"}, "values": [{"smiles": "CN1CC[C@]2(c3cccc4c3N[C@H]3N(C)CC[C@@]43[C@]34CCN(C)[C@H]3Nc3ccccc34)c3ccccc3N[C@H]12", "activation (cytotoxicity)": 8.63}, {"smiles": "CC[C@H]1[C@H](C)[C@H](c2cc(OC)c(OC)cc2OC)[C@@H](C)[C@H](c2cc(OC)c(OC)cc2OC)[C@@]12C=C(OC)C(=O)C=C2OC", "activation (cytotoxicity)": 3.83}, {"smiles": "CC(=O)Oc1cc2c(c(OC(C)=O)c1C1CCc3cc(Cl)c(Cl)n31)C(=O)n1c-2cc(Cl)c1Cl", "note": "(stereo not drawn)", "activation (cytotoxicity)": -1.12}, {"smiles": "COc1cc2c(cc1OC)[C@@H](c1ccc3c(c1)OCO3)C(C)C(C)C2=O", "note": "(stereo partly drawn)", "activation (cytotoxicity)": 4.37}, {"smiles": "C/C=C(/C)c1c(Cl)c(O)c(C)c2c1Oc1c(Cl)c(O)c(Cl)c(C)c1C(=O)O2", "activation (cytotoxicity)": 2.33}, {"smiles": "CC(C)C[C@@H]1c2c(O)c(C=O)c(O)c(C=O)c2O[C@]2(C)C=C[C@@H](C(C)C)C[C@H]12", "activation (cytotoxicity)": -0.902}, {"smiles": "C/C=C(/C)c1cc(O)c(C)c2c1Oc1cc(O)cc(C)c1C(=O)O2", "activation (cytotoxicity)": 0.869}, {"smiles": "CC(C)[C@]12CC[C@@]3(C)[C@H](C)CC[C@H](O)[C@@]3(CC1)c1cc3c(cc12)[nH]c1ccccc13", "activation (cytotoxicity)": -1.37}, {"smiles": "C[C@H]1C=C[C@H]2CCCC[C@@H]2[C@H]1C(=O)[C@H]1CC2=C(C(=O)O)CCN2C1=O", "activation (cytotoxicity)": -0.848}, {"smiles": "C/C=C(/C)c1c(Cl)c(OC)c(C)c2c1Oc1c(Cl)c(O)c(Cl)c(C)c1C(=O)O2", "activation (cytotoxicity)": 4.98}, {"smiles": "C/C(=C\\CC[C@@H](C)[C@H]1CC[C@]2(C)C3=CCC4C(C)(C)[C@@H](O)C[C@@H](O)[C@]4(C)C3[C@H](O)C[C@@]12C)CO", "note": "(stereo partly drawn)", "activation (cytotoxicity)": -2.04}, {"smiles": "COC12OC1(C13OC1(OC)C(=O)c1cc4cc(C)oc(=O)c4c(O)c1C3O)C(O)c1c(cc3cc(C)oc(=O)c3c1O)C2=O", "note": "(stereo not drawn)", "activation (cytotoxicity)": 1.76}, {"smiles": "CO[C@H]1[C@@H](OC(=O)/C(C)=C\\[C@@H]2O[C@@H]2[C@H]2O[C@H]2C)[C@H](O)[C@H](OCC23C[C@@H]4[C@H](C)CC[C@H]4C4(C=O)CC2C=C(C(C)C)C34C(=O)O)O[C@@H]1C", "note": "(stereo partly drawn)", "activation (cytotoxicity)": 1.57}]}, {"test": "qHTS for inhibitors of ER calcium dysfunction: SERCaMP assay screened against the NCATS CANVASS Library (AID 1347393); also: nearly all actives have a fitted effect of over 40% in size; also: potency is read from the fitted curve at half-maximal effect;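 as to activity change, negative = inhibition: % is scaled to controls: 0 for no effect and ±100 for the full control effect; lower secreted reporter signal means inhibitor of ER calcium depletion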", "conditions": "SH-SY5Y GLuc-SERCaMP secretion, thapsigargin, luminescence; series mostly up to 76.6 µM; activity change, negative = inhibition: at the top concentration", "summary_of_the_method": "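SH-SY5Y GLuc-SERCaMP, 1000 cells/well, 4 h attach; cpd 16 h, 37C/5% CO2; thapsigargin (added as 6x 600 nM) 4 h; coelenterazine; luminescence. Reduced reporter release = ER Ca stabilization.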", "values": [{"smiles": "C/C=C/C1C=CC2CC(C)CC(C)C2C1C(=O)CC(=O)NC(CO)C/C=C/CCCCC", "note": "(stereo not drawn)", "Potency": "6.09 µM (active)"}, {"smiles": "C=CC(CCCCC)C1C(=O)NC(=O)C1C(=O)C1C(/C=C/C)C=CC2CC(C(=O)O)CC(C)C21", "note": "(stereo not drawn)", "activity change, negative = inhibition": "5.84%"}, {"smiles": "COc1cc(/C=C/C(=O)OC[C@@H](Cc2ccc(O)c(OC)c2)[C@@H](COC(=O)/C=C/c2ccc(O)c(OC)c2)Cc2ccc(O)c(OC)c2)ccc1O", "Potency": "3.43 µM (active)"}, {"smiles": "C=C1CC[C@@H](O[C@H]2C[C@@](O)([C@H](C)NC(=O)c3[nH]c(C)c(Cl)c3Cl)[C@H](O)[C@@H](C)O2)[C@@H]2C=C[C@H](C)C(/C(O)=C3/C(=O)[C@H](C(C)C)N([C@@H]4O[C@H](C)[C@H](OC(N)=O)[C@H](OC(C)=O)[C@@H]4OC)C3=O)[C@@H]12", "note": "(stereo partly drawn)", "activity change, negative = inhibition": "-22.2%"}, {"smiles": "C[C@]12CC[C@]3(C1)[C@H](CC2=O)C[C@@H](OC(=O)c1ccccc1)[C@H]1[C@](C)(C(=O)O)CCC[C@@]13C", "activity change, negative = inhibition": "6.02%"}, {"smiles": "COc1ccc2[nH]c3c(c2c1)CCN1C[C@H]2C[C@@H](OC(=O)c4cc(OC)c(OC)c(OC)c4)[C@H](OC)[C@@H](OC)[C@H]2C[C@H]31", "Potency": "6.09 µM (active)"}, {"smiles": "CC(=O)O[C@H]1c2ccccc2-c2c3c(cc4c2[C@@H]1N(C(C)=O)CC4)OCO3", "Potency": "34.3 µM (active)"}, {"smiles": "C=CC(CCCCC)C1C(=O)NC(=O)C1C(=O)C1C2C(C)CC(C(=O)O)CC2CC1(O)C(=O)/C=C/C", "note": "(stereo not drawn)", "activity change, negative = inhibition": "-39.2%"}, {"smiles": "C[C@]12CCC[C@](C)(C(=O)O)[C@@H]1CC[C@@]1(C)c3cocc3CC[C@H]21", "activity change, negative = inhibition": "-18.4%"}, {"smiles": "COc1cc(C2OCC3C(c4ccc(O)c(OC)c4)OCC23)ccc1O", "note": "(stereo not drawn)", "activity change, negative = inhibition": "43.6% [at 15.3 µM]"}, {"smiles": "C[n+]1cc2cc(C(N)=O)[nH]c3c(=N)c(Cl)c(N)c1c23", "activity change, negative = inhibition": "-6.52%"}, {"smiles": "COc1cc2c(c(O)c1O)C(=O)c1c(coc1C)C2=O", "activity change, negative = inhibition": "-48.9%"}, {"smiles": "CCC(=O)N[C@@H](C[C@H](C)C(Cl)(Cl)Cl)C(=O)N1C(=O)C=C(OC)[C@@H]1CC(C)C", "activity change, negative = inhibition": "-29%"}, {"smiles": "O=c1cc(-c2ccc(O)c(O)c2)oc2cc(O[C@@H]3O[C@H](CO)[C@@H](O)[C@H](O)[C@H]3O)cc(O)c12", "Potency": "38.4 µM (active)"}, {"smiles": "C/C1=C/[C@@H](C)[C@H](O)[C@@H](O)/C=C/CC/C=C/C(=O)O[C@@H]1[C@H](C)C(=O)CCCC1CC(=O)NC(=O)C1", "activity change, negative = inhibition": "36.1%"}, {"smiles": "C/C=C(/C)c1c(Cl)c(O)c(C)c2c1Oc1c(Cl)c(O)c(Cl)c(C)c1C(=O)O2", "activity change, negative = inhibition": "24.1%"}, {"smiles": "CC(C)C[C@@H]1c2c(O)c(C=O)c(O)c(C=O)c2O[C@]2(C)C=C[C@@H](C(C)C)C[C@H]12", "activity change, negative = inhibition": "-20.5%"}, {"smiles": "C[C@H]1C=C[C@H]2CCCC[C@@H]2[C@H]1C(=O)[C@H]1CC2=C(C(=O)O)CCN2C1=O", "Potency": "19.3 µM (active)"}, {"smiles": "C/C=C(/C)c1c(Cl)c(OC)c(C)c2c1Oc1c(Cl)c(O)c(Cl)c(C)c1C(=O)O2", "activity change, negative = inhibition": "23.8%"}, {"smiles": "COC12OC1(C13OC1(OC)C(=O)c1cc4cc(C)oc(=O)c4c(O)c1C3O)C(O)c1c(cc3cc(C)oc(=O)c3c1O)C2=O", "note": "(stereo not drawn)", "activity change, negative = inhibition": "3.35%"}]}]}
